108 sequences from PubChem BioAssay AID1508600 (Functional Genomics Laboratory (NCATS/FGL), 2020) can be followed below.

The whole screen tested about 53,000 sequences, of which about 3,700 (7%) were called active. The entries come from a sample that favours actives as a whole. Unmarked numbers belong to inactive results.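 Rule for the calls: active = gene knockdowns whose robust z-score for IL-1 alpha signal is at least 2 or at most -2, so actives lie on both sides; inactive = the rest.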

This test in a line: Components of the Cytosolic LPS Sensing Pathway: Gene Identification via Genome-wide siRNA Screen.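 Note: robust z of the log signal after scaling to non-targeting control siRNA wells of the plate.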 The settings on record: RAW264.7 macrophages, IL-1a HTRF, actives lie on both sides, screened at 100 nM (by protocol), cells primed 5 h with Pam3CSK4 first. The method in brief:
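Three distinct siRNAs per gene were tested singly at 100 nM in RAW264.7 macrophages. Following Pam3CSK4 priming and 24 hour LipidA transfection, IL-1a secretion was read by HTRF.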
For orientation: Time-resolved FRET reads energy transfer from a long-lived donor to a nearby acceptor.
For the sequence CCCACUCCGAUAUACUGCUTT against Olfr447, the z-score is 2.2 (active). CCUUGGUGGUCUGAAAUAATT against Cyp4a31: the z-score was -0.159.

Consider GCUUAUGAUUCCAAGGCAGTT against Serpina6, for which the z-score was 0.9. Turning to GGCUCCUAGUGAUUAAAAGTT against 4930578I06Rik, the z-score is 0.0788.

Take GCUGUUGGUCUGAUAGCUUTT against Hadhb: the z-score was 0.378.

On to CGGGAAAGAGAUCAUCCCUTT against Nr1i2, for which the z-score was -3.3 (active). The same measure for GCAGGUUGCACCAUGUAGATT against Slc25a42: 0.701; for GGAAAUUUUCAAGCUCAAGTT against Gsdmd: -2.44 (active). Turning to “CCCACUGAUGAUUACGUUCTT against Irf5”, the z-score was -0.247. As for GGGUUUUAUGACCUUCAAGTT against Zkscan14, the z-score was 0.655. GGAGGAUUAUUACAGAAGGTT against Lhx9: the z-score was 1.57. In the case of GGAUCUUCCUGGAUGCCAATT against Hps1, the z-score is -2.61 (active). With GGCCAAGGACAUUAUAAAUTT against Scly, the z-score was -0.585. As for GGCCAUUCACGUUUUACUCTT against Ric8b, the z-score is -1.02. With CCUCAUUCAGAGUAUAUAGTT against Vwa3a, the z-score is -0.469. Take CCGAGCAGGAUUGCAUAUATT against Cspg5: the z-score is 1.41. As for GGAAAGAAACAGAAGCACATT against Il21, the z-score was -0.511. The same measure for GACCACUUCCUUCUAUGCCTT against Slc35c1: -2.07 (active). In the case of GGCUCAAGGUUUUCUCUACTT against Olfr710 it was -0.0341; in that of GGAAGUAUGAAAUUAUCAGTT against Car12, 0.0371. Turning to GCUGAACCUGCAGCACAUCTT against Mettl7a2, the z-score is -0.0665. With CCUAUUACUCAAACACAGATT against Arl5b, the z-score is -0.257. Take GGCUCAGUAAGGACUCUGATT against Tac2: the z-score was 1.24. The same measure for GCCAAAGUAGCAUUAGUGATT against Dip2b: -1.39; for GGAGGAAACACAUCAUUUGTT against Tmem131: 1.15.

As to GGACUUCAGCAACUAUAGUTT against Ggt7, the z-score was -0.631. On to GUCUCUUUGCCCUGUGCUATT against Vmn1r239-ps, for which the z-score is 0.0206. As to GGACAUUUUCAAACAAGGCTT against Mthfs, the z-score was -1.07. Consider GGUGUCCUCUUUGUUCAUGTT against Sgce, for which the z-score was 2.94 (active). As to GGACAUUGCUGCCUAUAUCTT against Dynll2, the z-score is 0.452. Regarding GGUGGAUAGAGCAAUUGAATT against Jph1, the z-score is 1.5. With GCAAGUGUAGAUAAAGUAUTT against Msi2, the z-score is 0.751. As to GAUCACACUGAAAUCAUCATT against Nudt11, the z-score is -1.71. Regarding GGAGGAGUAUGUUAAGGCCTT against Myh6, the z-score is 0.193. The same measure for GGCAAAGGAUCCAAGUUUGTT against Tmem123: 2.81 (active); for GGCUCUGGUCCAAGAAAUGTT against C4b: -0.176. On to GGUGAUCCUUCUUUUUUACTT against Sgo1, for which the z-score is -2.01 (active). Take GGAACAUUGAAAGGAUUAATT against Smc3: the z-score was -1.9. With CCUCCUGUACGAACACGCATT against Sars2, the z-score was -0.118. Take GCGAAGAGUCAAAUCCAUCTT against Dock8: the z-score was -1.93. As for GGAUGUGGAGUCACUGAUGTT against Ccdc91, the z-score was -0.863. In the case of GGACUUCGACAAACUGAAGTT against Zfp532, the z-score is 0.547. Take GCAGGUUCACAAUGGAUUATT against Lrrc25: the z-score is 0.108.

Take GGCUUAUGUGAUUUUGAUUTT against Gpr63: the z-score was -0.628. In the case of GGGUUGAAGUUUGUCGAAATT against Nlgn1, the z-score was 0.496. Take GGAGAAGAAGAAAAAGUCATT against BC005537: the z-score is -0.495. GCUUCAUCCUAGCGGUUUGTT against Dad1: the z-score was -0.899.

Take GCAACUGCCUAGGCUUGAUTT against Slc30a7: the z-score was 4.79 (active). In the case of GAAGAUUAUCCAUUGCCCGTT against Lce1h it was 0.689; in that of GCGGAGUCUUUGGCUUAGATT against Lratd2, 1.03.

As for CCAAGCGAAUGCUGGACAUTT against Cox4i1, the z-score is 3.44 (active). In the case of GGUCAUCAGUGAGCUGAAUTT against Rplp2 it was 0.125; in that of GCUUUAUUAACCCAUCAAATT against Wdr78, -0.136. Take GCCACUCUAGCUCGUAUUGTT against Des: the z-score is 0.896. GGUGUCAGAAGCAGUGUAUTT against Treml1: the z-score is 0.459. Take GGCCUUCAAAUCAUACGCUTT against Ms4a19: the z-score was 0.283. Turning to GGCCCUUCUGGACUAUCAUTT against Ccdc83, the z-score was 3.39 (active). Consider CCUUUGAACCUCUAACUUUTT against Xpnpep1, for which the z-score is 3.62 (active). With CGACUAGAGUUGUGUGAUATT against Uqcrh, the z-score is 0.834.

GCUUUAUGGAUCUACCAAATT against Fbxl3: the z-score was 1.81. As for GCCAAACUUACGUUUUUGATT against Trak2, the z-score was 0.81. For the sequence GCCAUCGUCUACCUAUGACTT against Olfr358, the z-score was -1.85.

Take GCCACAAUGUCCAAAAUUATT against Rab6a: the z-score is -0.271.

For GGCUAAAACAAGUGAAUGGTT against Gli3, the z-score was -0.619.

For CCCAGGGAGAAUUGACUUGTT against Sertad1, the z-score is 0.0114. As for GGGAAAAUGGAAAAUACAUTT against Emc3, the z-score is 2.59 (active). For GGGACCUUGAUCAAAACCUTT against Gp5, the z-score is -0.215. Regarding GGCAAUUGUCUCAUUCUGATT against Olfr631, the z-score was 0.806. GGAAUAGGAGCAAGUGUACTT against 9930021J03Rik: the z-score is 1.03. Take CCUUGUCGAGCACAUGAGATT against Zfp69: the z-score is 0.0825.

As to GGUGGUAGAACUGUUAAAATT against Klc2, the z-score was 0.311. The same measure for GCAAGAAGCCUGCCAAUAUTT against Etd: 2.05 (active). The same measure for GCCCAUUCUAAACAAAUAATT against Ptcd1: -0.825; for GGAGUACGAAUUCCUCACUTT against Arhgdib: -0.0475.

Take GGUGCUACAAGUGUACUGATT against Zswim2: the z-score is -2.14 (active). In the case of GGACAUCCAUUCAUGCUUUTT against Serpinb1b, the z-score was -0.529. As for GCGACGAGAAGAAUCUGCUTT against Mtcl1, the z-score is -0.641.

For the sequence GGUCAUUAUUGUCAUCUACTT against Tmem9, the z-score is -0.323. As for GCGGCUACUCAUAUAAGUCTT against Trappc8, the z-score was -0.5. Regarding GGACCAGCUUGAAGCUGAATT against Atl2, the z-score is 0.388. On to GGUAGAGAGCUCAACAGGGTT against Klrb1c, for which the z-score was 0.287. In the case of GCGUGAGCUUAAGAAGCAATT against Leng8, the z-score was 1.46. Take GGACCACUCCAAGAGUUCUTT against Ncapd3: the z-score is 2.88 (active). Turning to GGACCAUCCCUGUUUUAUATT against Ifrd2, the z-score was -0.0712.

For GGAGAAAACCUAGAAAUUUTT against Galnt1, the z-score was 0.238. For the sequence GGAUGAGAGUAAGAUCUCGTT against Vipr2, the z-score is -0.296.

GGUCUACCAUUUCACCUUGTT against Cops4: the z-score was 1.19.

For GGCAUCGUCACCAAACUGUTT against Fgf11, the z-score is -2.51 (active). CCUUCUACCUCACCUUACGTT against Tmem186: the z-score is -1.23. As for GGGUGGCUAUGGACAAAAATT against Arl5c, the z-score was 0.887. With GAUGAUCUUUUGGAUGAACTT against Spem2, the z-score is -0.51.

Consider CCUAGUGAUUAAAGGGAUGTT against Prss43, for which the z-score is 1.19. For the sequence GGACGAUUUAAGGAUUUUUTT against Dcun1d1, the z-score is -2.4 (active). In the case of GAUACUUGGCUCCUAGAAGTT against Olfr803 it was -1.22; in that of GGGAUUAUAGGGCGCAUUGTT against Olfr685, -1.01.

CGAUACAGGACCGAAGGAGTT against Fhad1: the z-score was -0.196.

For GGUUUCUGUCCAGAUAAAATT against Ykt6, the z-score is -0.535. The same measure for GGAUAAUUAUAGGAAGAGCTT against Ncapd3: -0.507; for GGAAUAUUAUGGGUAUCGATT against Cacna1s: 0.952; for GGCUGACCUUCUGUGCUGATT against Olfr876: -0.98. As to GCAGCCUAUUACCUCAGACTT against Nwd2, the z-score was 1.02. The same measure for GGGAUGACCUGCCAUUCAUTT against Atp7a: 3.47 (active); for GGCUUGCUUUGCUUCCCUUTT against Med28: -1.24; for GCUUAUAAUGCCAUUACUUTT against Rad21: -0.548.

As to GGCUCUCUGUCUGGAAAAGTT against Vcan, the z-score was -1.25.

As to GCCUAAGAGUUUCAAUAAGTT against Tgtp1, the z-score is -1.21. GGAACACCAUCAAUAAACUTT against Tjap1: the z-score is -2.09 (active). Take “GCUCACUUAUCUACGUUUUTT against Trim15”: the z-score was 0.639.
